# According to PubChem BioAssay AID588675 (Johns Hopkins Ion Channel Center, 2011):
# The whole screen tested about 310,000 compounds, of which about 1,900 (0.61%) were called active.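 Rule for the calls: active = plate-corrected calcium response at least 3 library SD above typical, normal starting fluorescence, not activating the receptor alone; inactive = the rest.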 For the sample, actives were picked, then their nearest neighbours and some compounds at random.
# Target: Mas-related G-protein coupled receptor member X1 (Homo sapiens) (UniProt Q96LB2)
# Sequence (Q96LB2 whole entry, looked up): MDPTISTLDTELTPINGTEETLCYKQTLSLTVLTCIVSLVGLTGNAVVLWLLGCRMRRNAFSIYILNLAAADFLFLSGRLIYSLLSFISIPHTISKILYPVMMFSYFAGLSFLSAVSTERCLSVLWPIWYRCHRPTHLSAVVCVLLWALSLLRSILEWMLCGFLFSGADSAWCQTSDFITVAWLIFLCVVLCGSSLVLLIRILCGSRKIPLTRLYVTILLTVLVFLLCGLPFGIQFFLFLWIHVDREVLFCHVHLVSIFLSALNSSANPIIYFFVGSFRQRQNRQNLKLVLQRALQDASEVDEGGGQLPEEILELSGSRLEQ
# Assay: allosteric enhancers of human MrgX1 signaling – HEK293 cells, Fluo-4 calcium flux, primary screen (AID 588675);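 note: compound read alongside a low EC10 to EC30 dose of BAM8-22 agonist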;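 for B-score: peak minus trough fluorescence over baseline measured at the second addition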
# Settings: MrgX1-HEK293, Fluo-4 calcium flux, FDSS, at 10 µM; hits give high values
row,Structure (SMILES),B-score
1,Cc1ccc2nc(Nc3ccccc3)cc(C)c2c1,14 (active)
2,CC(Oc1ccc2ccccc2c1)C(=O)NNC(=S)NC(=O)c1ccco1 (configuration not stated),inactive
3,CN(C)c1ccc(Nc2c3c4c(cccc4n(C)c2=O)C(=O)c2ccccc2-3)cc1,inactive
4,COCCCNC(=O)CN1CCN(Cc2ccccc2Cl)C1=O,inactive
5,CNC(=O)c1sc(Nc2ccc(OCc3ccccc3)cc2)nc1C,inactive
6,Cc1nc2sccn2c(=O)c1S(=O)(=O)NCCc1ccccc1,inactive
7,CC(=O)N1c2ccc(S(=O)(=O)N3CCCC(C(=O)Nc4cccc(Cl)c4)C3)cc2CC1C (configuration not stated),16.4 (active)
8,COc1ccc(-c2nc(N)ncc2-c2ccc(Cl)cc2)c(O)c1,inactive
9,O=C(CCc1[nH]c2ccccc2c1Sc1ccccc1)N(CCO)CCO,inactive
10,Cc1ccc(S(=O)(=O)N2[C@@H](c3ccccc3F)C(C(=O)O)=CC[C@H]2c2ccc(Cl)cc2)cc1,15.6 (active)
11,C/C(=N\Nc1ncc(Cl)cc1Cl)c1ccc(S(=O)(=O)NCc2ccco2)cc1,inactive
12,COc1ccccc1CNS(=O)(=O)c1c(C)[nH]c(C)c1C(=O)N1CCCCC1,inactive
13,COC(=O)Cc1cc(=O)n(-c2nc3ccccc3s2)[nH]1,7.64 (active)
14,CN(CC(=O)Nc1cccc(F)c1)C(=O)C1CC(=O)N(CCc2ccccc2)C1 (configuration not stated),inactive
15,c1ccc(-c2ccc3c(c2)NC(C2Nc4cc(-c5ccccc5)ccc4O2)O3)cc1 (configuration not stated),inactive
16,Cc1ccc(NC(=O)C(C)OC(=O)Cc2c[nH]c3ccccc23)cc1S(=O)(=O)N1CCOCC1 (configuration not stated),inactive
17,O=C(Nc1sc2c(c1C(=O)O)CCC2)c1ccccc1F,inactive
18,COc1cc(OC)c(-n2cc(-c3ccc(Cl)cc3)[nH]c2=O)cc1Cl,inactive
19,CC(C)(Oc1ccc(C2CC2(Cl)Cl)cc1)C(=O)O (configuration not stated),inactive
20,CCCC1CCC(=NNC(=S)NCCc2ccccc2)CC1 (configuration not stated),inactive
21,CC(C)CNc1ncnc2c1cnn2Cc1ccc(Cl)cc1,7.42 (active)
22,Cc1ccccc1-n1nc(SCC(=O)O)sc1=S,inactive
23,Fc1ccccc1/C=C1\CCCC2=C1Nc1ncnn1C2c1ccccc1F (configuration not stated),7.46 (active)
24,COc1ccc(-c2cc(C(=O)Nc3ccccc3O)c3ccccc3n2)cc1,inactive
25,Cc1ccc(C(=O)Oc2ccc(C(=S)N3CCOCC3)cc2)cc1,inactive
26,CCOc1ccc2nc(N(CCCN(C)C)C(=O)c3ccc(C(=O)c4ccccc4)cc3)sc2c1,inactive

row,Structure (SMILES),B-score
1,COc1ccc(N2C(=O)C(Cc3ccccc3)NC2=S)cc1 (configuration not stated),inactive
2,Cn1c(=O)c2c(nc(N/N=C/c3cccs3)n2Cc2ccc(Br)cc2)n(C)c1=O,inactive
3,CN(C)CCCCCN(C)Cc1cc2ccccc2o1,inactive
4,COc1cc2c(cc1OC)C(c1ccccc1Br)NC(=O)C2 (configuration not stated),inactive
5,CCc1cc2c(=O)c(-c3nc4ccccc4n3C)c(CCCC(=O)O)oc2cc1OC(=O)C(C)(C)C,inactive
6,CCn1nccc1C(=O)Nc1ccc(S(=O)(=O)NC23CC4CC(CC(C4)C2)C3)cc1,inactive
7,C/C(=N\NC(=O)CC(C)C)c1c(C(F)(F)F)[nH]n(-c2nc3ccccc3s2)c1=O,inactive
8,Cc1ccc(-n2ccc(=O)c(C(=O)O)n2)cc1,inactive
9,Cc1cc(N2C(=O)c3ccc(C(=O)NCc4ccccc4)cc3C2=O)no1,inactive
10,COc1cc(OC)c(-n2c(C)cc(C=O)c2C)cc1Cl,9.68 (active)
11,COCCCN(C(=O)CSCc1ccc(C)cc1)c1c(N)n(Cc2ccccc2)c(=O)[nH]c1=O,inactive
12,Cc1c(C(=O)N2CCN(c3ccc(F)cc3)CC2)oc2c1C(=O)CCC2,7.4 (active)
13,CCCCN(CCCC)CCC(O)c1cc2c(Cl)cc(Cl)cc2c2cc(C(F)(F)F)ccc12 (configuration not stated),inactive
14,CN(C)CCCO/N=C(\c1ccccc1)c1ccncc1,inactive
15,CC1=C(C(=O)Nc2cc(C)ccn2)C(c2cnn(C)c2)C2=C(CC(c3ccccc3)CC2=O)N1 (configuration not stated),inactive
16,CCCN(CCC)C(=O)C1c2ccccc2Oc2ccccc21,inactive
17,CC(C)(C)NC(=O)CSc1nnc(NC(=O)CCc2ccccc2)s1,inactive
18,Cc1cccc(C)c1NC(=S)N(Cc1cccnc1)Cc1ccccc1Cl,10.5 (active)
19,CC1CCN(c2ccc(-c3ccc(NC(=O)c4ccco4)cc3)nn2)CC1,inactive
20,CS(=O)(=O)c1ccc2c(c1)SC1=NC(=O)/C(=C/c3ccco3)C(=N)N12,inactive
21,COc1cccc(Oc2ccc(N)cc2)c1,inactive
22,COc1cccc(Cn2cnc3c([N+](=O)[O-])c(C)c(C)cc32)c1,inactive
23,COc1ccc(S(=O)(=O)N2CCCC(C(=O)NCCCn3ccnc3)C2)cc1OC (configuration not stated),inactive
24,COc1ccc(N(CC(=O)N/N=C/c2cccc3c2OCCO3)S(=O)(=O)c2ccc(NC(C)=O)cc2)cc1,inactive
25,Cc1ccc(NS(=O)(=O)c2cn(C)c(=O)n(C)c2=O)c(C)c1,inactive
26,CCOc1ccccc1NS(=O)(=O)c1c[nH]c(C(=O)OC)c1,inactive
